Measured values published in PubChem BioAssay.

Biological target: Streptavidin (Streptomyces avidinii) (UniProt P22629)
Assay: compounds binding control protein streptavidin – biophysical, small-molecule microarray, 635/667 nm fluorescence, artefact control for SMM compound annotation, primary screen (AID 1147);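 further: signal reflects streptavidin binding to arrayed compounds as a control protein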
Conditions: higher = more signal

Sequence of Streptavidin (Streptomyces avidinii) (P22629 whole entry, looked up): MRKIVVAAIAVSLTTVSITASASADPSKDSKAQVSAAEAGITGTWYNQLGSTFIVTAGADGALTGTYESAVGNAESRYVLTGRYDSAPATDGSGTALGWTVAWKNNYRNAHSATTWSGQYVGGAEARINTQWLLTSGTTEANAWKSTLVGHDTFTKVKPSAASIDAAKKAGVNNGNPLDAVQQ

Structure (SMILES) | composite z-score
NCCCCCNC(=O)[C@@H]1C[C@@H]2C(=O)N3CCC[C@H]3C(=O)N2[C@@H]1c1cccc(OCCO)c1 | 0.899
C=CC[C@]1(C(=O)NCc2ccccc2)N=C(c2ccc(OCCCO)cc2)O[C@H]1c1ccccc1 | -0.134
COCCOC(=O)N1C(=O)[C@@]2(c3cc(C#CCNC(N)=O)ccc31)[C@H](c1ccc(O)cc1)N1[C@H](c3ccccc3)[C@H](c3ccccc3)OC(=O)[C@H]1[C@@H]2C(=O)N1CCCCCCC1 | 0.445
O=C1[C@H]2[C@H]3[C@H](O)[C@H](O)CC(=NO[C@@H]4O[C@H](CO)[C@@H](O)[C@H](O)[C@H]4O)[C@@H]3CC[C@H]2C(=O)N1Cc1ccc2c(c1)OCO2 | 0.335
O=C1[C@H]2[C@H]3[C@H](O)[C@H](O)CC(=NOCc4ccccc4)[C@@H]3CC[C@H]2C(=O)N1C1CCCCC1 | -0.0498
O=C1[C@H]2[C@H]3[C@H](O)[C@H](O)CC(=NO[C@@H]4O[C@H](CO)[C@@H](O)[C@H](O)[C@H]4O)[C@H]3CC[C@H]2C(=O)N1Cc1ccc2c(c1)OCO2 | 0.595
O=C(NN=C1C[C@@H](O)[C@@H](O)[C@@H]2[C@@H]3C(=O)N(c4cccc(Oc5ccccc5)c4)C(=O)[C@@H]3CC[C@H]12)OCc1ccccc1 | 1.68
CC(C)CON=C1C[C@@H](O)[C@@H](O)[C@@H]2[C@@H]3C(=O)N([C@@H](C)c4ccccc4)C(=O)[C@@H]3CC[C@H]12 | 0.528
CC(=O)O[C@H]1C2=C(C(=O)[C@@H]3O[C@@H]31)[C@H]1C(C)O[C@@H]2[C@@]23C(=O)[C@@H]4O[C@@H]4[C@@H](O)C2=CO[C@H](C)[C@@H]13 (stereo partly specified) | -0.503
CC(C)(C)N1C(=O)[C@H]2[C@H]3[C@H](O)[C@H](O)CC(=NOCc4ccccc4)[C@@H]3CC[C@H]2C1=O | 0.33
O=C1[C@H]2[C@H]3[C@H](O)[C@H](O)CC(=NOC[C@@H](O)COCc4ccco4)[C@H]3CC[C@H]2C(=O)N1c1cccc(Oc2ccccc2)c1 | -0.393
CC(C)=CCCC(C)=CCON=C1C[C@@H](O)[C@@H](O)[C@@H]2[C@@H]3C(=O)N(C[C@@H]4CCCO4)C(=O)[C@@H]3CC[C@@H]12 | -0.0996
Cc1ccc(S(=O)(=O)N[C@@H]2COC(=O)[C@H](C)COC(=O)CC=C[C@H]2C)cc1 | 0.134
CCc1cc2c(nc1CC)CCN(CCC(C)=NO[C@@H](C)c1cc(-c3c(C)cc(C)cc3C)no1)C2 | 1.67
CC(=O)OC[C@H]1O[C@@H](ON=C(C)CCN2CCc3nc(-c4ccccc4)c(-c4ccccc4)cc3C2)[C@H](OC(C)=O)[C@@H](OC(C)=O)[C@@H]1OC(C)=O | 0.65
Cc1ccc(S[C@]2(C(=O)NCC(F)(F)F)CC(=O)N(Cc3ccccc3Cl)[C@@H]2c2ccc(CO)cc2I)cc1 | -0.809
CO[C@@H]1COC(=O)CC=C[C@@H](C)COC(=O)[C@H](COCc2ccccc2)NC(=O)CC=C[C@H]1C | -0.214
O[C@@H](Cc1ccccc1)[C@H]1C2C=CCCC(c3ccccc3)=C2CN1Cc1cccc(Cl)c1 (stereo partly specified) | 0.26

Structure (SMILES) | composite z-score
CC(=O)OC[C@H]1O[C@H](CCON=C[C@@H](C)[C@H](OCc2ccccc2)C(C)C)C=C[C@@H]1OC(C)=O | 0.133
CC1(C)OCC(C(O)C2=CCCCC2=O)CO1 (stereo unspecified) | 0.412
CO[C@@H]1COC(=O)CC=C[C@@H](C)[C@@H]2C=C[C@H](O)[C@@H](COC(=O)[C@H](C)NC(=O)CC=C[C@H]1C)O2 | -0.408
CCCCCN1CC=CC23O[C@@H]4C=CCOC(=O)[C@@H]4[C@H]2C(=O)N(CCCCCCO)[C@@H]3C1=O (stereo partly specified) | -0.976
COCCCNC(=O)[C@@]1(C)c2ccccc2C(=O)N(Cc2ccc(OC(F)(F)F)cc2)[C@H]1c1ccc(CO)cc1 | -0.773
CC(C)[C@@H](OCc1ccccc1)[C@H](C)C=NO[C@H](C)c1cn([C@H](CO)Cc2ccccc2)nn1 | 0.808
c1ccc(C2NCCc3c2[nH]c2ccccc32)cc1 (stereo unspecified) | -0.26
O=C1NC(=O)C2C1C=CC(C(O)Cc1ccccc1)N2Nc1ccccn1 (stereo unspecified) | 0.125
CCOC(=O)[C@H](Cc1ccccc1)NC(=O)CCC1CC(OC(=O)NCCc2ccc(F)cc2)CC2(CCCC(COC(=O)NCC(c3ccccc3)c3ccccc3)O2)O1 (stereo partly specified) | 0.388
COCCOC(=O)N1C(=O)[C@@]2(c3cc(C#Cc4ccc(OC)cc4)ccc31)[C@H](C(=O)N1CCN(c3ncccn3)CC1)[C@H]1C(=O)O[C@H](c3ccccc3)[C@H](c3ccccc3)N1[C@@H]2c1ccc(OCCO)cc1 | 0.531
CC(=O)OC[C@H]1O[C@@H](ON=C[C@@H](C)[C@H](OCc2ccccc2)C(C)C)[C@H](OC(C)=O)[C@@H](OC(C)=O)[C@@H]1OC(C)=O | -0.173
COC(=O)CC=C[C@@H](C)[C@@H](C=NO[C@H](C)c1cn([C@@H]2COC[C@H]2O)nn1)OC | 0.521
CC(CCN1CCc2nc(-c3ccccc3)c(-c3ccccc3)cc2C1)=NOC(C)CN1CCCCc2nc(C)c(C)cc21 (stereo unspecified) | 0.393
CC(=O)OC[C@H]1O[C@H](C#CCCCc2ccccc2)C=C[C@@H]1OC(C)=O | -0.111
CCOc1ccc(N2C(=O)/C(=C/C=C/c3ccccc3OC)S(=O)(=O)C2c2cccc([N+](=O)[O-])c2)cc1 (stereo unspecified) | 0.27
COC(=O)[C@@H]1N=C(c2ccc(OCCCO)cc2)O[C@@H]1c1ccccc1N=[N+]=[N-] | 0.937
CCN1C(=O)[C@H]2[C@H]3[C@H](O)[C@H](O)CC(=NOC(C)CN4CCCCc5nc(C)c(C)cc54)[C@@H]3CC[C@H]2C1=O (stereo partly specified) | -0.0098
CC(C)(C)OC(=O)CC[C@]1(C(N)=O)COC(c2ccc(OCCCO)cc2)=N1 | 0.248
